Here are results for 108 molecules from ChEMBL document CHEMBL4513216, “Probing the Open Global Health Chemical Diversity Library for Multistage-Active Starting Points for Next-Generation Antimalarials” (ACS Infect Dis, 2020).

The structures appear in SMILES notation. Among all 69,000 compounds or so, about 8,600 (12%) showed an effect of 50% or more. This is one part of a sample in which strong results are shown more often than they occur.

In this assay the test system is Plasmodium berghei. Nature of the assay: Screen against P. berghei liver stage (PbLuc), transformed with Luciferase, at 10uM. The note with it: tested at 10 uM. In kind it is functional, HepG2.
Consider `Cc1ccc(N2CCOC(C)(C(=O)N(C)C)C2)nn1` (stereo not drawn), for which the INHIBITION came out at 18.3%. Consider `CCc1cc(O)n2nc(C3CCN(C(=O)c4cccnc4)CC3)cc2n1`, for which the INHIBITION was 13.3%. `CCOc1ccnc(N2CCN(C(=O)c3cc[nH]n3)CC2)n1`: the INHIBITION is reported as -1.14%. For `COCCNC(=O)Cn1c(-c2cccc(Cl)c2)nc(C)c(CCO)c1=O` the value was 18.2%; for `Nc1cc(-c2nccnc2N2CCCC2)c2cc[nH]c2n1`, 58.3%.

Turning to `CCc1ccccc1OCCN1CCC(NS(C)(=O)=O)CC1`, the INHIBITION amounted to 43.1%.

For `Cc1nc(CN2CCCC(NCCOc3ccccc3C#N)C2)no1` (stereo not drawn), the INHIBITION is 44.1%.

Consider `N#CCCN(CCC#N)C(=O)c1cccc(N2CCNC2=O)c1`, for which the INHIBITION amounted to 46.1%. With `COc1cccc2c3c(c(=O)n(C)c12)CCC(C)(C)O3`, the INHIBITION is on record as 12.3%. Consider `Cc1cc(-c2nccs2)nc(C2CCN(Cc3ccccn3)CC2)n1`, for which the INHIBITION was found to be 23.9%. For `CNC(=O)c1cccc(NC(=O)c2ccnc(N(C)C)c2)c1C` the value was 53.9%. Under `Cc1nn(C)c(Cl)c1C(=O)NCC(c1ccsc1)N(C)C` (stereo not drawn) stands 36.4%. Under `Cc1cnn(CC2CN(Cc3nc(-c4ccccn4)no3)CCO2)c1` (stereo not drawn) stands 21.6%; under `CCOCCN1CCC(c2cnccn2)CC1`, 32.7%. Regarding `Cc1nc(N)ncc1C(=O)N1CCCC(CCc2ccc(F)cc2)C1` (stereo not drawn), the INHIBITION is listed as 90.3%. Consider `CCS(=O)(=O)N1CC[C@]2(C[C@@H](OCC3CC3)CO2)C1`, for which the INHIBITION was 15.1%.

As to `CN1CCN(C2CCN(CCOc3ccc(C#N)cc3)CC2)C1=O`, the INHIBITION worked out at 41.5%. Under `CC(C)c1nn(C)c(N(C)C)c1CNCc1ccc(CO)c(F)c1` stands 23.7%; under `Cc1cc(C(=O)NCc2ccco2)nn1C`, 10.075%; under `COc1ccc(NC(=O)c2ccco2)c(N2CCN(C(C)=O)CC2)n1`, 44%. Consider `NC(=O)CSCCC(=O)NCC1CC1`, for which the INHIBITION was -0.71%.

For `CC(C)CNC(=O)[C@H]1C[C@H]2CN(C(=O)NCCc3ccccc3)C[C@@H]1O2`, the INHIBITION was 20.5%.

As to `CCc1cc(CNC(=O)N(C2CC2)C(C)c2ccco2)on1` (stereo not drawn), the INHIBITION was 3.3%. Regarding `CCCC(=O)N1CCCC(Cn2cc(-c3ccc(F)cc3)nn2)C1` (stereo not drawn), the INHIBITION turned out to be 1.24%. On to `CCOCC1CN(C(=O)c2cc(C)oc2C)Cc2c1cnn2C` (stereo not drawn), for which the INHIBITION came to 36.2%. In the case of `COCCO[C@H]1CCN(C(=O)c2ccsc2)[C@H]1Cc1cnn(C)c1`, the INHIBITION is -17.9%. `COc1ccc(CCN(C)C(C(=O)O)c2ccc(F)c(C)c2)cc1OC` (stereo not drawn): the INHIBITION came to 16.7%. Regarding `OCCOc1cc(F)ccc1NCc1cccc(F)c1F`, the INHIBITION was 54.5%.

In the case of `CCN(CC)CC(=O)Nc1ccc(-n2ccc(C(N)=O)n2)cc1`, the INHIBITION came to 50.2%. For the molecule `CC(=O)N1CCCC(c2nccnc2-c2ccc(CO)cc2)C1` (stereo not drawn), the INHIBITION was found to be 20.2%. Regarding `Cn1ccc(CN2CCCC23CCNCC3)n1`, the INHIBITION came out at -12.1%. On to `O=C1CC(c2ccccc2)C2(CCN(Cc3ccncc3)CC2)N1` (stereo not drawn), for which the INHIBITION turned out to be 8.64%.

Take `CN(C)C(=O)[C@@H]1CC[C@@H]2[C@@H](CCN2Cc2nccs2)O1`: the INHIBITION is given as -22.1%.

As for `CC1(c2[nH]ncc2C(N)=O)CCN(S(=O)(=O)c2ccccc2)CC1`, the INHIBITION is 11.1%. As to `Cc1ccc(CNC(c2cccc(F)c2)c2nccn2C)o1` (stereo not drawn), the INHIBITION came out at 24.2%.

In the case of `NC(=O)c1cccnc1N1C[C@H]2CC[C@@H](C1)N(Cc1ccccn1)C2=O`, the INHIBITION was 43.8%. Turning to `CN(Cc1ccccc1-n1cccn1)c1nc(N)nc2c1CCNCC2`, the INHIBITION is -18%. As for `CC1CCN(C(=O)c2cn(-c3ccc(C(F)(F)F)cn3)nn2)CC1`, the INHIBITION was found to be 2.55%. For `COCc1ncc(CN(Cc2ccco2)C(C)C(C)C)cn1` (stereo not drawn) the value was 20.9%. Regarding `CC1CCN(CCCNC(=O)C2CCCCC2)CC1`, the INHIBITION is given as -32.3%. As to `Cc1cc(O)c(OCC(=O)/N=c2\[nH]cc(C)s2)cn1`, the INHIBITION came out at -48.2%.

With `CC(NC(=O)N1CCC[C@H]1CO)c1noc(-c2ccccc2)n1` (stereo partly drawn), the INHIBITION is 8.38%.

Regarding `O=C(NC1CCN(CC2CC2)C1)c1ccc(N2CCC(O)CC2)cc1` (stereo not drawn), the INHIBITION came out at 77.7%. Under `O=C(CSCC1CC1)N1CCc2[nH]nc(COc3ccccc3)c2C1` stands 11.9%; under `CSc1ncccc1C(=O)N1C[C@@H]2CC[C@H]1CN(c1ncccn1)C2`, 15.1%; under `Cn1nccc1C(=O)Nc1cc(C(F)(F)F)c[nH]c1=O`, 17.68%. With `O=C(NC1CCN(c2ncccn2)CC1)c1cc2c(cc1O)CCCC2`, the INHIBITION is recorded as 55%. With `CC(C)(C)C(O)CN1CCN(C(=O)COCC2CC2)CC1` (stereo not drawn), the INHIBITION came out at 10.6%. Under `O=C(c1cc(-c2ccccc2)nc2onc(C3CC3)c12)N1CC[C@H](O)C1` stands 73%. Turning to `N#Cc1ccc(N2CCN(C(=O)c3cc(C4CC4)[nH]n3)CC2)c(F)c1`, the INHIBITION amounted to 80.8%.

For the molecule `CC(C)c1nccn1-c1cccc(C2CCN(C)CC2)n1`, the INHIBITION was determined as 58%. Regarding `O=C(c1ccco1)N1CCN2C[C@H](OCc3cccnc3)C[C@H]2C1`, the INHIBITION is recorded as 12.4%. As to `Fc1ccc(-c2nnc(CN3CCCC(Cn4cncn4)C3)o2)cc1` (stereo not drawn), the INHIBITION is given as -105%. For the molecule `CC(C)(C)c1n[nH]c(C2CN(C(=O)CCc3cccs3)CCO2)n1` (stereo not drawn), the INHIBITION is given as -32.5%.

For the molecule `Cn1ccnc1C(=O)NCc1cc(=O)n2c(n1)CN(CC1CC1)CCC2`, the INHIBITION came to 4.02%. Regarding `CN1CCN(c2cc(CNCc3cccc4c3OCO4)ccn2)CC1`, the INHIBITION is listed as 73.9%. As for `O=C(NCc1ccco1)[C@@]12CCO[C@@H]1CCN(CC1CCOCC1)C2`, the INHIBITION is given as 11.4%.

`COc1ccc(-c2n[nH]cc2CN(C)Cc2ccoc2)c(F)c1`: the INHIBITION is on record as -25.8%. For `CCCN1CCN(C(=O)c2ccc3ccccc3n2)[C@H]2CS(=O)(=O)C[C@H]21` the value was -15.1%.

Take `Cc1nc(C2CCCN(C(=O)c3cccc4c3OCO4)C2)sc1C` (stereo not drawn): the INHIBITION was 40%. For `O=C(c1ccc2c(c1)CCC2)N1CCN(c2ccc(Cl)cn2)CC1` the value was 11.1%.

Consider `Cc1ccc(CCCC(=O)N2CCC(=O)Nc3cccnc32)s1`, for which the INHIBITION is recorded as 47.1%.

On to `O=C(CCn1cncn1)NCC1CCOC1` (stereo not drawn), for which the INHIBITION is 54.5%. Take `CC(NCc1cccc(NC(=O)C2CCCCC2)c1)c1cnn(C)c1` (stereo not drawn): the INHIBITION was 45.4%. Turning to `C=C(C)CN1CCC(NC(=O)NCCc2ccccc2OC)CC1`, the INHIBITION is on record as 94.1%.

As for `Cc1nc(CN2CCN(C)C(=O)C23CCN(C(C)C)CC3)cs1`, the INHIBITION is given as 32.5%. Turning to `CC(C)CN1CCc2c(CN(C)Cc3ccco3)cncc2C1`, the INHIBITION was found to be -15.2%. Under `Cc1cc(NC(=O)NCC(CC(C)C)N2CCOCC2)n(C)n1` (stereo not drawn) stands -0.113%.

With `O[C@@H]1CC(CNCc2cccc(Cl)c2)(COc2cnccn2)C[C@@H]1O` (stereo partly drawn), the INHIBITION was determined as -4.26%. For `CCOC(=O)CCN(Cc1cccnc1)C(=O)c1cc(Cl)c[nH]1` the value was 57.5%; for `CC[C@H](C)[C@H](N)C(=O)N1CC(=O)c2sc(Nc3ccc(F)cc3)nc2C1`, 14.5%. Under `CN(CCN1CCOC1=O)CC(=O)Nc1ccc(Cl)c(Cl)c1` stands 37.8%.

As for `COc1ccnc(CN(C)C(=O)CSc2nnc(N)s2)c1`, the INHIBITION stood at 71.4%. With `COCC(=O)NCc1cc(=O)n2c(n1)CN(CC1CC1)CCC2`, the INHIBITION is given as 26.7%. For `Cc1cccc(NC(=O)C(C)Oc2ccc3c(c2)OCO3)n1` (stereo not drawn), the INHIBITION was 53.7%. For `CN1CC(c2ccccc2)CC12CCN(C(=O)c1ccc(Cl)cc1)CC2` (stereo not drawn), the INHIBITION is 37.6%. For `CCn1c(C)nnc1SCCNc1nc(C)nc2c1cnn2C` the value was 26.7%.

Turning to `O=S(=O)(c1cccnc1)N1C[C@H]2CCC[C@@]2(COc2ccccn2)C1`, the INHIBITION was found to be 38.5%.

Turning to `CCNS(=O)(=O)c1ccc(C)c(C(=O)N(C)Cc2ccco2)c1`, the INHIBITION is recorded as 26.8%. For the molecule `CC(=O)N1CC[C@@H]2CN(Cc3ccncc3)S(=O)(=O)[C@@H]2CC1`, the INHIBITION is listed as -10.5%. In the case of `O=C(CCOc1ccccc1Cl)N1CCN(c2cnccn2)CC1`, the INHIBITION was found to be -33.7%. For `CN1CC(c2ccccc2)CC2(CCN(C(=O)c3cccnn3)CC2)C1` (stereo not drawn) the value was 81.2%.

As to `Cc1sc2nc(C(F)(F)F)nc(N3CCC(NS(C)(=O)=O)CC3)c2c1C`, the INHIBITION is on record as 34.4%. Consider `Cn1cccc(NC(=O)NCc2cccc(CO)c2)c1=O`, for which the INHIBITION is reported as 42.4%. As to `O=C(NC1CCCN(CCc2ccccc2)C1)c1cnccn1` (stereo not drawn), the INHIBITION amounted to -0.29%. As for `Cc1ccc(-n2ccnc2-c2cn(C3CCNCC3)nn2)c(Cl)c1`, the INHIBITION was determined as 45.8%. Turning to `Cc1occc1C(=O)N1CCCC(C2=Nc3ccccc3S(=O)(=O)N2)C1` (stereo not drawn), the INHIBITION amounted to -7.679%. For `O=C(Nc1nc2c(s1)CN(S(=O)(=O)C1CC1)CC2)c1c(F)cccc1F` the value was -45.9%. As to `CCN1CCN(c2ccccc2NC(=O)N(C)C2CCSC2)CC1` (stereo not drawn), the INHIBITION turned out to be 74.9%.

For the molecule `COC(=O)c1ccc(NC(=O)CCc2ccco2)cc1`, the INHIBITION worked out at -13.6%. With `O=c1c2cc3c(cc2nnn1Cc1ccccc1Cl)OCCO3`, the INHIBITION was found to be 57.3%. As to `O=C(c1ccc2c(c1)OCCCO2)N1CCCC(n2ccnc2)C1` (stereo not drawn), the INHIBITION came out at 42%. Under `CC(C)c1nnc(NC(=O)N2CCCC2c2ccncc2)s1` (stereo not drawn) stands -32.3%; under `CCN(C)C[C@@H]1CN(S(=O)(=O)c2cccc(C#N)c2)C[C@@H]1CO`, 36.2%. For `CCc1nc(CNC(C)(CO)C2CCCCC2)no1` (stereo not drawn), the INHIBITION is reported as 37.4%. For `Cc1nnc(N2C[C@@H](OCCCn3cccn3)[C@H]3OCCC[C@H]32)s1`, the INHIBITION was 50.1%. Consider `CCOC(=O)C1CCN(c2cc(C(=O)N3CCCCC3)nc(C)n2)CC1`, for which the INHIBITION is 9.52%. Regarding `O=C(c1cnc(Nc2ccccc2)nc1)N1CCC2(CCNCC2)CC1`, the INHIBITION stood at 30.4%. Under `Cc1ccccc1Cc1nc(CSc2nnc(N)n2C2CC2)no1` stands 67.8%; under `CC(NCc1cnc(N2CCOCC2)nc1)c1ccc(Cl)s1` (stereo not drawn), 51.8%.

As to `O=C(NC1CCCC1)[C@H]1C[C@H]2OCC[C@H]2N(Cc2ccoc2)C1`, the INHIBITION is reported as -1.55%.

In the case of `CC(C)Oc1ncccc1CNC(=O)N1CCC(C(N)=O)C1` (stereo not drawn), the INHIBITION came to 40.3%.

For the molecule `CC(CNCc1ccc(F)cc1)Oc1ccccn1` (stereo not drawn), the INHIBITION is reported as 13.8%.

Consider `Cc1cccc(CN2CCc3c(nc(N4CCCCC4C)[nH]c3=O)C2)n1` (stereo not drawn), for which the INHIBITION amounted to 18.2%. Regarding `Cn1cnc2c(N3CCOCC3)nc(C3CCNCC3)cc21`, the INHIBITION is -76.7%. For the molecule `CCC(=O)N1Cc2nccn2CC(CN(C)Cc2cccnc2)C1` (stereo not drawn), the INHIBITION is 39.2%.

As to `CC(C)NC(=O)NC(C)c1nc(-c2ccccc2)cs1` (stereo not drawn), the INHIBITION turned out to be 15.7%. In the case of `CCn1cc(CN2CCCN(C(=O)c3ccccc3C)CC2)cn1`, the INHIBITION was -57.4%.
